Reference: the supplement of paper PMC3334620
Whole data set: some 33,000 sequences, median “E-score (-0.5 to 0.5)” near -0.043, cut for the highest 2% near 0.37. The full list was thinned out, with the highest values kept by preference.

target: T1, Upc2 (UniProt Q12151); assay: PBM E-score (8-mer binding enrichment) (E-score (-0.5 to 0.5)); higher = stronger / more preferred TF binding; details: protein concentration: 200 nM; construct: GST-full length
T1 sequence: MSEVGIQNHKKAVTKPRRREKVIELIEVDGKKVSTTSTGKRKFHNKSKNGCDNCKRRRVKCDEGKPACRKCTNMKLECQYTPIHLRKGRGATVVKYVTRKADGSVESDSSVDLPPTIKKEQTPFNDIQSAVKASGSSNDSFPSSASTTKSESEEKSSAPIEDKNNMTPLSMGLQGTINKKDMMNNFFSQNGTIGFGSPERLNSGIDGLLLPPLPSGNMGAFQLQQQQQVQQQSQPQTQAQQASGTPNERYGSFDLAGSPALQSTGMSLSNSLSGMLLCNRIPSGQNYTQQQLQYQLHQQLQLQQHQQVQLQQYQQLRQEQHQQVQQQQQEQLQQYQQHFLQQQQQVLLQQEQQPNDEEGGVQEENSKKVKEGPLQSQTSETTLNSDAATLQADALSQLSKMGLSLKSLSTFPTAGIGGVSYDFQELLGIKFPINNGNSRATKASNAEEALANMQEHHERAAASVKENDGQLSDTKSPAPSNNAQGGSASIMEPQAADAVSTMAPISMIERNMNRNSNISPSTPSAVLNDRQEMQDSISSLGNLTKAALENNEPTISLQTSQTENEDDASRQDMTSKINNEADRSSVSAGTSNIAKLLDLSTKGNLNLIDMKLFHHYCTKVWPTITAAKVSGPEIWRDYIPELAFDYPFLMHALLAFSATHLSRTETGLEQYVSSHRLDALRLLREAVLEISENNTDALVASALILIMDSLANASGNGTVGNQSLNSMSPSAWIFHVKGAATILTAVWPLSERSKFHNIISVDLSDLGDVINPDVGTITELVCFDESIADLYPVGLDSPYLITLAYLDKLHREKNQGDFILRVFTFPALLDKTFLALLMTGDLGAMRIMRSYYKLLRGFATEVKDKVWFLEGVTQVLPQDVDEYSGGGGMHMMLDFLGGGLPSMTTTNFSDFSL
Protocol: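 Universal 'all 10-mer' protein binding microarrays (Agilent AMADID 015681) probed with GST-tagged S. cerevisiae TFs (full-length or DBD) made by in vitro transcription/translation (PURExpress), about 100-200 nM. Bound TF was detected with fluorescent anti-GST. Each ungapped 8-mer (which stands for itself and its reverse complement) is scored by the PBM enrichment score (E-score), a modified Wilcoxon-Mann-Whitney statistic from -0.5 to +0.5, computed with the Universal PBM Analysis Suite. Scale: above 0.35 generally sequence-specific binding.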

Sequence	PBM E-score
ATAGACAT	-0.151
CGCTCGTA	0.466
ACATTCGG	0.0333
ACTCGGTC	0.0379
AACGGTTC	0.166
GCAATTAC	-0.0538
CACGAGCC	0.0758
GGGAGGTA	0.132
CTACGGCC	-0.0664
CATAGTAC	0.0276
TTCGTAAA	0.459
AGTATAAG	0.261
AGTTCAAC	0.00196
TAACGTCA	0.0914
GCGAGGTA	0.244
GAACGAGC	0.465
GAATTAGC	-0.0225
ATCGAGGA	0.0976
ATTACCAA	-0.131
CACGAACC	0.101
AGTATGGA	-0.128
GCAGTACC	-0.124
ACGAGAAG	0.277
TAGAATGA	-0.263
CCTCGTGC	0.0326

Sequence	PBM E-score
GAACGAAA	0.416
CTGTCGTA	0.447
CGAGAGAA	0.113
CGACTTTC	0.0358
CCAATAGC	-0.22
CTTCGTTC	0.457
GACGAGCC	-0.00056
ACGAGAAC	0.375
CCAAAACG	0.114
CTTTCGTC	-0.043
GCCTATCA	-0.187
AGTGAGTC	-0.211
AGTAAAGC	-0.0204
AGCATCCG	0.106
AGTATGAG	-0.125
AATAAACT	-0.0754
AAACGGTA	0.367
CGGTATAA	0.267
AGTTCCAG	-0.188
AACGAACC	0.427
ACTTGGCC	-0.0135
AACGAGGC	0.444
GCACGATA	-0.0168
TGGCGTAA	0.0743
TGCATGAA	0.0372

Sequence	PBM E-score
GCCGTGCA	-0.291
AGTACAAC	-0.0045
ACGTATGA	0.243
ACACGAAC	0.216
TACCTGCA	-0.0203
ATACGGTA	0.406
TCTGATCA	-0.317
CTCGTAAA	0.482
AGTGTACA	-0.0815
AACTATGC	0.051
CACGAGAC	0.0139
CGGGGCAG	0.131
AACGATCG	0.383
AAGATCGC	0.148
ACATAGGC	-0.126
AACGCGAA	0.23
AGCAGACC	-0.0454
AAAAACTG	-0.0494
CCTACGAA	0.228
GTACGCGA	0.347
TACGACCA	0.45
TATATCAA	-0.04
AGCGACTA	0.154
ACCCCTGC	-0.412
CGAAGTAG	0.00964

Sequence	PBM E-score
CAGACTGA	-0.0971
CGATACGA	0.464
CCGGGCAC	-0.214
ACTTATTG	-0.116
GCGAACGC	0.158
CTTCGTTA	0.345
AGACGAGC	0.206
CACATAGG	-0.207
ACGAGCCT	0.396
CCCATACG	0.407
ATCCAGCG	-0.0436
CCGTAAAG	0.395
ATTATACC	0.144
CTGTTTAA	0.0306
ACTCGTAT	0.483
GAAGTACC	0.114
GCGTTTGA	0.151
AGTCCAAT	-0.149
AATATCTG	-0.124
AAGAACGA	0.408
TTCCGGAA	-0.206
AAGGTTCA	-0.145
CATACGTA	0.315
ACTAGATG	-0.122
GTTAGCCA	-0.0759

Sequence	PBM E-score
CATCACTA	-0.183
GACTTAAC	0.00959
TGCAACAA	-0.117
CGCGACCA	0.116
TCTCGTAA	0.434
GAAGCAGA	-0.244
ATTCGTAC	0.452
ACGAACCC	0.301
CAACCTCA	-0.0655
GCTCGCTA	0.196
CCACGTTA	0.136
GACTCGAA	-0.194
AACGAGCA	0.444
AGTACCAG	-0.134
CACGACGG	0.129
TAATCGAA	0.226
AATGGTGT	-0.0602
AACGATAT	0.39
CAGTAACA	-0.0459
AATACGTG	0.155
ACGAGGCA	0.408
ACTACGAC	0.272
ATTTATAA	0.0439
AGGTTAGC	-0.3
CGTACCTA	0.376

Sequence	PBM E-score
GGAAGTAA	-0.0533
CCTTCCAA	-0.216
TAACTGAA	-0.0941
AGTTGATA	-0.0653
ACAGCTAT	-0.0224
CCATCGAA	-0.132
AACGATGG	0.391
ACGAGTTC	0.342
AGTGCCAT	-0.133
CGCATTCA	-0.00072
CCACCAGA	-0.0981
ATCGGTCG	0.197
AAGATGCC	0.00959
ATATACAC	0.193
CCGAGGTA	0.125
AGCCATAT	0.0338
ATCAAATC	-0.078
ATCGCAAG	-0.255
CCGGTTAG	0.0696
AAACGAGT	0.477
AGTACTAC	0.119
GCACGACA	0.0592
AAATCGTC	0.14
AAACGAAT	0.451
TTACGGAA	0.258

Sequence	PBM E-score
ACGAGGCG	0.4
CCGTAGAA	0.118
AATATACT	-0.0413
CCTAGTGA	-0.174
ACGACGAA	0.375
AGCGATTC	0.181
GCGAGGCA	0.195
CTACGACA	0.311
GGTTAAAC	0.232
GCGAACGA	0.418
AACGACTT	0.305
AGACGACA	0.104
CGAACGAA	0.398
CGTACGTC	0.338
AATCGAGT	0.0695
AGTATAAA	0.238
CGCCGTAC	0.408
CGGATACA	0.201
GTCTGGAA	-0.122
CTAAGCGC	0.14
CGTATAGC	0.483
AGAACGAG	0.42
ACGGTACT	0.0352
CAATCTTA	0.065
CGTTTGCA	0.395

Sequence	PBM E-score
CCTACACA	-0.118
GATCTCTA	-0.0508
ATAGTTTC	-0.0466
CTGGTCAA	-0.17
CTCACGAA	0.0214
GATATGGA	0.047
CCGGCTAA	-0.199
GTACGATA	0.445
CATACGGC	0.383
GCGAGTAC	0.204
CTCTCGAA	-0.0265
AACGTTCG	0.212
CACTGAGA	-0.0162
CATGGATA	-0.0903
AAGAGACG	0.102
GGGAGCAA	-0.11
CGTTAAGC	0.432
ATTCACGA	0.0672
ACGATACA	0.279
CTCGAACA	-0.00626
ACACGAGA	0.244
AACCGGCT	-0.239
TAATACGA	0.429
AACTGTGT	-0.137
TCGAGCCA	-0.0555

Sequence	PBM E-score
ACGTACGC	0.254
AAAGCAGT	-0.125
CGATATCG	0.244
GTGACCAC	-0.283
AGCGTGGA	-0.0828
AAGTACGA	0.407
ATTATACG	0.482
AAAACGAC	0.375
TATCGTAA	0.384
CTACAATC	0.0566
AGCGACAT	0.177
GATCCAGA	0.0551
ACTGTACA	0.133
CCAAACGC	0.292
CAAACGAA	0.467
ATGTACGC	0.187
ACCGATAT	0.0732
CCTTGCCC	-0.056
GCTCGTCC	-0.249
ACGCCATC	-0.0963
